The panel holds about 83,000 compounds, 20% with a hit somewhere; the sample as a whole holds those more often.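 Single-dose data. Exposure time 48 hours. Values below 10 considered active.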 Values without a mark were called inactive. Activity calls are given as the source filed them.

Assay in all cases: NCI-60 one-dose screen, 48 h (100 = growth as untreated, 0 = no growth, -100 = all killed)
Holding throughout (conditions): 10 µM unless noted

Experiment [1] has as its system SR leukemia.
Experiment [2] deals with RPMI-8226 leukemia.
Experiment [3] has as its system OVCAR-8 ovarian.
The test system of experiment [4] is OVCAR-5 ovarian.
Experiment [5] relates to SK-OV-3 ovarian.
Experiment [6] relates to IGROV1 ovarian.
Experiment [7] has as its system OVCAR-3 ovarian.
Experiment [8] deals with HS 578T breast.
For experiment [9], the system named is NCI/ADR-RES ovarian.
Experiment [10] relates to OVCAR-4 ovarian.

Consider `O=C1/C(=C/c2ccc(Cl)cc2)CN(C(=O)C(Cl)Cl)C/C1=C\c1ccc(Cl)cc1`, for which the growth in [1] is -8.06% (active); in experiment [2], -28.6% (active); in experiment [3], -3.39% (active); in [4], -61.8% (active); in experiment [5], -7.85% (active); in [6], -76.3% (active). Moreover, the growth was -97.9% (active) in experiment [7], -8.2% (active) in experiment [8] and -2.96% (active) in experiment [9].

Consider `CC(C)CCC[C@@H](C)[C@H]1CC[C@H]2[C@@H]3CC=C4c5sc(Nc6cc(C(F)(F)F)cc(C(F)(F)F)c6)nc5CC[C@]4(C)[C@H]3CC[C@]12C`, for which the growth in experiment [1] is 106%; in experiment [2], 106%; in [3] it was 89.2%; in experiment [4] it was 106%; in experiment [10], 100%; in experiment [5] it was 89.2%. Moreover, the figures for the growth in experiment [6], in [7] and in [9] were 97.7%, 102% and 102%, respectively.

Take `COCCn1cc(-c2csc(-c3c[nH]c4ccccc34)n2)c2cccnc21`: the growth was 8.15% (active) in [1]; 43.8% in experiment [2]; 38.6% in experiment [3]; 75.7% in experiment [4]; 44.3% in experiment [10]; 49.5% in experiment [5]. The growth in [6] was 41.8%; in experiment [7], 20.7%; in experiment [9] it was 12.7%.

Regarding `N#CSc1c[nH]c2ccc(/C=C/C(=O)/C=C(O)/C=C/c3ccc4[nH]cc(SC#N)c4c3)cc12`, the growth in experiment [1] was 2.57% (active); in experiment [2], 3.93% (active); in experiment [3], 9.71% (active); in [4] it was 67.4%; in experiment [5] it was 100%; in experiment [6], 3.73% (active). Further, the growth is 18.3% in experiment [7], 51.7% in experiment [8] and 46.4% in [9].

Turning to `N#Cc1ccccc1-c1ccc(CN2C(=O)S/C(=C\c3ccc(Br)cc3)C2=O)cc1`, the growth in [1] was 89.3%; in [2] it was 103%; in [3] it was 101%; in experiment [4], 101%; in experiment [10] it was 90.2%; in experiment [5] it was 94.3%. Also, the growth is 98.3% in [6], 112% in experiment [7] and 94.1% in experiment [9].

For the molecule `Cc1ccc(S(=O)(=O)OC[C@]23CCC(C)(C)C[C@H]2C2=CC[C@@H]4[C@@]5(C)CCCNC(C)(C)[C@@H]5CC[C@@]4(C)[C@]2(C)CC3)cc1`, the growth was -27.3% (active) in [1]; 26.8% in experiment [2]; -13.7% (active) in [3]; 84.7% in experiment [4]; 103% in [5]; 16.9% in experiment [6]. Moreover, the growth in [7] is 76.5%; in experiment [8] it was 85.3%; in experiment [9] it was 52.3%.

For `C[C@H]1[C@H](C)CC[C@]2(C(=O)NCCNCCN)CC[C@]3(C)C(=CC[C@@H]4[C@@]5(C)CCC(=O)C(C)(C)[C@@H]5CC[C@]43C)[C@H]12`, the growth in experiment [1] is -38.7% (active); in experiment [2] it was -16.3% (active); in experiment [3], 33.6%; in experiment [4], 94.1%; in experiment [5], 87.4%; in experiment [6] it was 52.7%. For the same molecule, the growth in experiment [7] is 9.12% (active); in experiment [8], 72.5%; in experiment [9] it was 88.2%.

As for `CC(C)(Sc1cc(C(C)(C)C)c(O)c(C(C)(C)C)c1)Sc1cc(C(C)(C)C)c(OC(=O)CCC(=O)O)c(C(C)(C)C)c1`, the growth was 78.6% in [1]; 30.3% in [2]; 41.3% in [3]; 87% in [4]; 67% in experiment [10]; 80.3% in experiment [5]. The growth was 55.9% in [6], 46.8% in experiment [7] and 61.5% in [9].

Consider `C=C1C(=O)O[C@H]2[C@H]1CC/C(COC(=O)NCc1ccc(Cn3c(=O)sn(-c4ccc(I)cc4)c3=O)cc1)=C\CC[C@@]1(C)O[C@@H]21`, for which the growth is 63% in experiment [1]; 7.56% (active) in experiment [2]; 82.1% in [3]; 96.5% in experiment [4]; 100% in experiment [5]; 67.5% in [6]. The growth is 23.7% in experiment [7], 85.7% in experiment [8] and 106% in [9].

In the case of `Cc1cc(C)c2c(c1)N(C)c1ncnc(-n3c(C)nc4cc(C)ccc43)c1CC2C` (centres undefined), the growth in experiment [1] was 11.3%; in experiment [2] it was 35%; in experiment [3] it was 71.6%; in experiment [4] it was 91.2%; in experiment [5], 31.5%; in experiment [6], 47.5%. Also, the growth was 21.5% in [7] and 40.9% in experiment [8].

For `COc1ccc2c(c1)CC[C@@H]1[C@@H]2CC[C@]2(C)C3C(=CC(COC(C)=O)C4C(=O)N(c5ccc(Cl)cc5)C(=O)C43)C[C@@H]12` (some centres undefined), the growth in [1] is 35.4%; in experiment [2] it was 61.8%; in [3], 107%; in experiment [4] it was 78.4%; in experiment [5], 125%; in experiment [6] it was 119%. The growth is 110% in [7], 110% in experiment [8] and 102% in experiment [9].

`CCCCn1c(NC(C)=O)c(S(=O)(=O)c2ccccc2)c2nc3ccccc3nc21`: the growth in [1] is 86.9%; in experiment [2], 107%; in experiment [3], 98.9%; in [4], 93.2%; in experiment [5], 98.5%; in [6] it was 76.3%. Besides, the figures for the growth in experiment [7], in [8] and in experiment [9] were 95.7%, 95.9% and 97.7%, respectively.

With `CCOC(=O)c1cn2ncnc(Oc3ccc(NC(=O)NC4CC4)c(Cl)c3)c2c1C`, the growth is 77.5% in [1]; 61.3% in experiment [2]; 98.6% in experiment [3]; 108% in experiment [4]; 53.2% in [10]; 111% in experiment [5]. For the same molecule, the growth in experiment [6] is 87.6%; in experiment [7], 107%; in [9], 90.3%.

For `C=CN(C(=O)N1CCN(c2cc3c(cc2F)c(=O)c(C(=O)O)cn3C2CC2)CC1)c1nc(-c2ccc(Cl)cc2)cs1`, the growth was 33.2% in experiment [1]; 15.9% in [2]; 67.3% in [3]; 85.7% in [4]; 74.7% in experiment [5]; 21.4% in experiment [6]. In addition, the growth in experiment [7] is 53.9%; in [8], 54.3%; in [9], 90.6%.

On to `O=Nc1ccc(NC(=O)Nc2ccc([N+](=O)[O-])cc2)cc1`, for which the growth in [1] is 81.1%; in experiment [2], 44.1%; in experiment [3], 91.5%; in experiment [4] it was 122%; in experiment [10] it was 87.1%; in experiment [5] it was 102%. Also, the growth is 99.5% in [6], 98.4% in experiment [7] and 91.6% in experiment [9].

With `CSc1nc(-c2ccco2)c(C#N)c(=O)n1C`, the growth in experiment [1] is 74.9%; in [2] it was 91.8%; in experiment [3] it was 108%; in [4], 109%; in [5], 97%; in experiment [6], 105%. The figures for the growth in experiment [7], in experiment [8] and in experiment [9] were 104%, 97% and 51.2%, respectively.

As to `CCCC(=O)NC(c1ccc2c(c1)OCO2)c1cc(Cl)c2cccnc2c1O` (centres undefined), the growth in experiment [1] is 10.9%; in experiment [2] it was 17.7%; in experiment [3], 10.6%; in [4], 54%; in experiment [5], 29.8%; in experiment [6] it was 16.2%. For the same molecule, the growth in experiment [7] was 17.6%; in experiment [8], 44.4%; in [9], 1.56% (active).

As to `O=C1/C(=C/c2c[nH]c(=O)[nH]c2=O)SC(=S)N1Cc1ccccc1`, the growth is 99.5% in experiment [1]; 101% in experiment [2]; 100% in experiment [3]; 99% in experiment [4]; 103% in [5]; 102% in experiment [6]. The growth in experiment [7] was 108%; in experiment [8], 89%; in [9] it was 106%.

Turning to `CNC(=O)NCC1OC(n2cnc3c(NC(=O)Nc4ccccc4)ncnc32)C2OC(=O)CC12` (centres undefined), the growth in experiment [1] was 90.3%; in [2], 105%; in experiment [3], 96.4%; in experiment [4], 96.8%; in experiment [5], 102%; in experiment [6] it was 92.3%. In addition, the growth in [7] was 91.7%; in experiment [8], 105%; in experiment [9], 96.8%.

For the molecule `O=c1oc2c(cnc3ccccc32)cc1-c1cccc(Cl)c1`, the growth in [1] is 93%; in experiment [2], 101%; in experiment [3] it was 109%; in experiment [4], 94%; in experiment [10], 102%; in experiment [5], 105%. The growth in experiment [6] was 106%; in experiment [7], 112%; in experiment [9] it was 103%.

For the molecule `Nc1cc(C(=O)O)cc(-n2c(O)c(C=C3N=c4ccccc4=N3)sc2=S)c1`, the growth in experiment [1] is 121%; in [2], 100%; in [3], 103%; in experiment [4], 99%; in experiment [5], 99.9%; in experiment [6] it was 86.8%. For the same molecule, the growth is 106% in experiment [7] and 103% in experiment [9].

Turning to `CC12OC(CC(O)C1O)n1c3ccccc3c3c4c(c5c6ccccc6n2c5c31)C(=O)N(CCN1CCCC1)C4=O` (centres undefined), the growth in [1] was 2.44% (active); in [2] it was 1.17% (active); in experiment [3], 26.3%; in experiment [10], 27.9%; in experiment [5], 10.4%; in experiment [6] it was 13.9%. The growth in experiment [7] was 25.7%; in experiment [8], 41.1%; in experiment [9], 46.4%.

As to `CCOC(=O)NCCCC(=O)NCCc1ccccc1`, the growth in [1] is 106%; in experiment [2], 110%; in experiment [3], 104%; in [10], 107%; in [5], 108%; in experiment [6], 106%. Further, the values for the growth in experiment [7], in experiment [8] and in experiment [9] were 108%, 106% and 104%, respectively.

In the case of `C=C(C)[C@@H]1CC[C@]2(C(=O)Nc3ccccn3)CC[C@]3(C)[C@H](CC[C@@H]4[C@@]5(C)CCCNC(C)(C)[C@@H]5CC[C@]43C)[C@@H]12`, the growth in experiment [1] was -29.5% (active); in experiment [2] it was -46% (active); in [3], 12.4%; in [5] it was 32.2%; in experiment [6], 35.4%; in [7], 20.9%. In addition, the growth was 26.9% in experiment [8] and 61% in [9].

Consider `C=C(C)[C@@H]1CC[C@]2(CO)CC[C@]3(C)[C@H](CC[C@@H]4[C@@](C)(CCCN)[C@H](C(=C)C)CC[C@]43C)[C@@H]12`, for which the growth in [1] is -14% (active); in [2] it was -43.2% (active); in experiment [3], -40.4% (active); in [10] it was -67.8% (active); in experiment [5], -82.4% (active); in [6] it was -96.2% (active). The growth was -61.7% (active) in experiment [7], -52.3% (active) in experiment [8] and -80.4% (active) in experiment [9].

Take `CSc1ccc2c3c(n(C[C@H](O)CO)c(=O)c2c1)-c1ccccc1C3=O`: the growth in experiment [1] was 1.4% (active); in experiment [2], -17.3% (active); in [3], 33.3%; in [10], 85%; in [5] it was 81.6%; in experiment [6], 52.5%. Besides, the growth in [7] is 76.5%; in experiment [8], 83.3%; in experiment [9], 56%.

Regarding `COc1nc(/C=C\Nc2ccc3c(c2)OCCOCCOCCOCCO3)nc(OC)n1`, the growth was 119% in experiment [1]; 94.3% in [2]; 108% in experiment [3]; 95.5% in experiment [10]; 106% in experiment [5]; 97.2% in [6]. In addition, the growth in experiment [7] was 99.2%; in experiment [8], 89.9%; in [9], 93.7%.

In the case of `CN(C)CCC(CCN(C)C)(C(=O)O)c1ccccc1`, the growth was 110% in [1]; 99.8% in experiment [2]; 102% in experiment [3]; 105% in experiment [10]; 102% in experiment [5]; 93.7% in [6]. Besides, the growth in [7] is 113%; in experiment [8], 111%; in [9], 112%.

Values taken from PubChem BioAssay (NCI).
